This is a sample that favours compounds with a hit; in the whole collection about 2.7% have one here.
PfG6PD inh: PfG6PD (Plasmodium falciparum) enzyme inhibition | PfGluPho enzyme, NADPH resazurin-diaphorase fluorescence | inhibition, % at 20 µM | actives 0.78% (n = 350,000) | AID 504690;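 active = inhibition reaching at least a set limit at 20 µM in the primary screen, cut at about 59% in these data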;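 also: 0% = DMSO wells with substrate and 100% = DMSO wells lacking glucose-6-phosphate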
KLK7 zymogen act: activates the human kallikrein-7 zymogen; P49862; purified proKLK7, EDANS-DABCYL substrate fluorescence; 100% is mature enzyme control, 0% vehicle; activation, % at 7 µM; actives 0.9% (n = 370,000);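 active = activation above the mean of all tested compounds plus 3 SD, computed per campaign excluding outliers beyond control limits, cut at about 13% in these data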
Target sequence (P49862 whole entry, looked up): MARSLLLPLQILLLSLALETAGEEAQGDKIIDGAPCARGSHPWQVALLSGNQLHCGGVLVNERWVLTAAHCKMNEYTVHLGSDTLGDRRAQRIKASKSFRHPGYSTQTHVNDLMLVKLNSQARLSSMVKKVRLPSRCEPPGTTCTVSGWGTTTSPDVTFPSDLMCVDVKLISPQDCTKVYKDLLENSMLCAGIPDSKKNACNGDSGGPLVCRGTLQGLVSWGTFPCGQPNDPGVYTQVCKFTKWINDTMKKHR
Neddyl block: blocks human cullin neddylation; actives 0.58% (n = 360,000); calls only at 25 µM; TR-FRET cullin neddylation, biochemical; AID 651699; in the data active = inhibition above about 36%
FAS-TE inh: blocks the thioesterase domain of human fatty acid synthase; P49327; recombinant FAS-TE, OMFH fluorogenic substrate, fluorescence endpoint; inhibition, % at 15 µM; actives 0.67% (n = 360,000); AID 602261;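 active = compounds whose normalised, plate-corrected inhibition of enzyme fluorescence in the single-dose primary screen is 50% or more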;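 also: 0% = DMSO with enzyme and 100% = substrate without enzyme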
FAS-TE conf: FAS thioesterase (human) inhibition, confirmation | inhibition, % at 15 µM | AID 624325 | shares compounds with FAS-TE inh | actives 45% (n = 2,300) | recombinant FAS-TE, OMFH fluorogenic substrate, fluorescence;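 active = compounds inhibiting the enzyme by at least 50% at 15 µM in any one of the replicates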;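 also: 0% = enzyme with DMSO only and 100% = wells lacking enzyme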
* marks the source's active call; other numbers are inactive results; i = inactive; . = not tested or not shown.

SMILES | PfG6PD inh | KLK7 zymogen act | Neddyl block | FAS-TE inh | FAS-TE conf
O=C(Nc1ccc(F)cc1)C(c1ccccc1)N1CCN(S(=O)(=O)c2ccc3ccccc3c2)CC1 (stereo not given) | -3.5 | -0.2 | i | 85.7* | 18.2
COc1ccc(C(=O)N/C(=C\c2cn(S(=O)(=O)N(C)C)c3ccccc23)C(=O)NCCCn2ccnc2)cc1 | 11.0 | 0.1 | i | 54.0* | 37.5
COc1ccc(C(=O)Nn2c(SCc3cccc([N+](=O)[O-])c3)nc3ccccc3c2=O)cc1 | -16.1 | 0.3 | i | 58.7* | 51.1*
O=C(Nc1nc(-c2ccccc2)c(C(=O)c2ccccc2)s1)c1ccc(S(=O)(=O)N2CCCC2)cc1 | -34.9 | 0.4 | i | 82.6* | 21.8
CCN1C(c2ccc(F)cc2)=CS/C1=C(/C#N)c1nnc2n1-c1ccccc1SC2 | 4.7 | -4.1 | i | 8.0 | .
COC(=O)c1cc([N+](=O)[O-])c(-n2cncn2)c([N+](=O)[O-])c1 | 4.4 | -0.2 | i | 57.4* | 29.1
O=C(CNC(=O)c1ccccc1)N/N=C/c1cc(Br)ccc1O | -43.5 | -93.1 | i | 53.7* | 44.0*
COc1cc2nc(Nc3ccc(C)c(C)c3)nc(N)c2cc1OC | 18.7 | -0.1 | i | -4.4 | .
COc1ccc2sc(-c3ccc(SC)cc3)c(C#CC(C)(C)O)c2c1 | 22.6 | -20.9 | i | 20.3 | .
COc1ccc(C(=O)NCC(=O)OCc2ccc([N+](=O)[O-])cc2)cc1 | -7.2 | 0.4 | i | 51.8* | 26.9
CC(=O)N1CCc2[nH]c3ccc(C)cc3c2C1 | 6.6 | 3.2 | i | -1.9 | .
C/C(=N\NC(=O)c1nnn(-c2nonc2N)c1-c1ccc(Cl)c(Cl)c1)c1ccncc1 | 18.1 | 0.0 | i | 54.9* | 56.5*
Cc1c2c(n3c(nc4ccccc43)c1C#N)N(CCN1CCOCC1)CC2 | -29.9 | 9.1 | . | 1.6 | .
COc1ccc2c(c1)OC[C@H]1[C@H]2N2C(=O)CN(Cc3ccc(Cl)cc3)C(=O)[C@@]2(C)[C@H]1c1ccccc1 | 1.3 | -0.6 | i | 74.9* | 28.7
O=C1c2ccc(-c3ccc(Cl)c(C(F)(F)F)c3)cc2S(=O)(=O)c2cccc(C(=O)N3CCN(c4ncc(Br)cn4)CC3)c21 | 5.5 | -0.3 | i | 68.6* | 11.4
O=C1C(Cl)=C(N2CCC(C(=O)O)CC2)C(=O)c2ccccc21 | 42.8 | . | i | 20.3 | .
CC(C)(C)C(=O)Nc1nc(C2CCCN2S(=O)(=O)c2ccc(Cl)cc2)cs1 (stereo not given) | -5.4 | -0.2 | i | 55.1* | 64.6*
COCCCNC(=O)C[C@@H]1C(=O)N2CCCC3=C2[C@@]1(C(=O)OC)CCCC3 | . | -0.1 | . | . | .
CCOC1=C2[C@@H](CN(S(=O)(=O)c3ccc(C)cc3)[C@H]2c2cccc3ccccc23)[C@H]2C(=O)N(CC)C(=O)[C@H]2C1 | . | 0.3 | i | 24.3 | .
Cc1ccc(N(CC(=O)N/N=C/c2ccc(OC3CSC3)cc2)S(=O)(=O)c2ccccc2)cc1 | 1.6 | 0.1 | i | 41.6 | .
CCOC(=O)[C@]12Cc3c(cc(OC)c(OC)c3OC)[C@H]1N(C1CCCCC1)C(=O)c1cc(OC)ccc12 | . | 0.7 | i | 50.2* | 37.9
CN(c1cccnc1)c1ccc(NC(=O)Cc2c[nH]c3ccccc23)cc1-c1ccc(F)c(F)c1 | . | 0.0 | . | . | .
Cc1ccc2c(C)nc(N/C(N)=N/S(=O)(=O)c3ccc([N+](=O)[O-])cc3)nc2c1 | 4.4 | 0.7 | i | 52.2* | 58.4*
COc1ccc(C)cc1NC(=O)CSc1nnc(-c2n[nH]c3c2CCC3)n1N | . | -0.5 | . | . | .
O=C(c1cc(-c2ccccc2)on1)N1CCC(Oc2cccnc2)CC1 | . | -0.9 | . | . | .
SMILES | PfG6PD inh | KLK7 zymogen act | Neddyl block | FAS-TE inh | FAS-TE conf
COc1ccc2nc3sc(C(=O)NCCN4CCc5ccccc5C4)cc3cc2c1 | 13.8 | -2.7 | i | -4.0 | .
CC(C)C1N=C(NC(=O)OCc2ccccc2)NC1=O (stereo not given) (tested in a mixture with another compound) | . | 0.2 | . | . | .
Cc1cc(C)cc(Cn2c3ccc(NC(=S)NC4CCCCC4)cc3c(=O)n2C)c1 | . | -21.6 | . | -3.8 | .
Cc1cc(C)c(C#N)c(SCS(=O)Cc2ccc(Cl)cc2)n1 (stereo not given) | -1.7 | -0.4 | i | 69.4* | 70.7*
COc1ccc(NC(=O)CN(c2ccc([N+](=O)[O-])cc2)S(=O)(=O)c2ccccc2)c(OC)c1 | 10.5 | 0.5 | i | 69.5* | 68.3*
CC(C)c1ccc(/C=N/Nc2cc(N3CCOCC3)nc(N3CCOCC3)n2)cc1 | 22.0 | 0.4 | i | 89.0* | 90.3*
O=C1C=C(c2ccc(Cl)c(C(F)(F)F)c2)C[C@@H](c2ccc(F)cc2)C1 | 8.7 | 0.1 | i | 53.2* | 32.5
NC(=O)[C@@H]1CCCN1C(=O)[C@@H](Cc1ccccc1)NC(=O)[C@H]1O[C@@H](n2ccc(N)nc2=O)[C@H](O)[C@@H]1O | . | 0.5 | . | . | .
CC(C)N1CCc2c(sc(NC(=O)c3ccc([N+](=O)[O-])o3)c2C(N)=O)C1 | . | 0.1 | i | 59.5* | 71.5*
COc1ccc([N+](=O)[O-])cc1NC(=O)CSc1ccc2ccccc2c1 | 12.3 | -1.0 | i | 55.0* | 43.5
Cc1ccc([N+](=O)[O-])cc1NC(=O)CN(C(=O)c1ccc(Cl)cc1)C1CCCCC1 | 23.3 | 0.7 | i | 85.6* | 91.0*
CNc1ccc(-c2cccc(C(C)=O)c2)cn1 | . | -0.9 | i | -2.5 | .
COC(=O)[C@]12C[C@H](CC(=O)NCCc3ccccc3OC)C(=O)N(Cc3ccco3)C1=C[C@H](C(C)(C)C)O[C@@H]2C | . | -0.1 | . | . | .
O=C(Nc1nc(-c2ccccc2)c(-c2ccccc2)s1)c1ccc(S(=O)(=O)N2CCCC2)cc1 | -0.2 | 0.3 | i | 67.2* | 15.0
O=C(c1ccc2c3c(cccc13)CC2)C1CCCN(Cc2ccncc2)C1 (stereo not given) | -4.8 | 0.2 | i | -1.8 | .
O=C(Nc1ccc(Oc2ccccc2)cc1)C1CCCN1S(=O)(=O)c1cccc2cccnc12 (stereo not given) | . | 0.6 | . | . | .
O=C(c1cccc(C(F)(F)F)c1)N1CC[C@H]2[C@H](CCCN2Cc2ccc(F)cc2)C1 | . | 0.0 | . | . | .
O=C(Nc1ccc(Br)cc1)c1cccc(-n2cnnn2)c1 | 10.3 | -0.2 | i | 52.4* | 30.5*
COc1ccc([N+](=O)[O-])cc1NC(=O)CC(c1ccccc1)c1ccccc1 | 5.9 | -0.6 | i | 61.8* | 54.2*
N#Cc1c(-c2ccccc2)c(-c2ccccc2)nn(CC(=O)NNC(=O)Nc2ccc(Cl)c(Cl)c2)c1=O | 2.6 | 2.0 | i | 68.9* | 48.1*
COC(=O)C(CC(C)C)NC(=O)c1ccc([N+](=O)[O-])cc1 (stereo not given) | 2.8 | -0.9 | i | 0.5 | .
COc1ccc(-c2cc(C(=O)OCC(=O)NC(C)(C)C)c3ccccc3n2)cc1 | . | . | . | 18.8 | .
O=C(CSc1nc2ccccc2c(=O)n1-c1ccccc1Cl)Nc1cccc(S(=O)(=O)N2CCOCC2)c1 | -1.4 | 0.3 | i | 95.1* | 25.8
